# Data published in PubChem BioAssay.
# Where “and” joins values, the source holds several entries; their conditions need not be identical. Equal values may be shown once. Calls of active or inactive are those of the source. Cut-off read from the data, not from the text of the source, unless noted: active = inhibition above about 80%; inactive = the rest.
# Experiments:
# [1] = UWB1.289 ovarian carcinoma cell growth inhibition, synergistic combos for chromothripsis tumors, BGB or cisplatin combos (AID 1671456); settings: UWB1.289 ovarian carcinoma cells, stronger effect = higher value;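 note: cells exposed to compound for four days; 0% = vehicle DMSO and 100% = killing by high DMSO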
# [2] = LFS_MB_2R medulloblastoma cell growth inhibition, synergistic combos for chromothripsis tumors, cisplatin combos (AID 1671457); settings: LFS_MB_2R medulloblastoma cells, stronger effect = higher value;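 note: cells exposed to compound for four days before readout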
# [3] = MDA-MB-436 breast carcinoma cell growth inhibition, synergistic combos for chromothripsis tumors, BGB or cisplatin combos (AID 1671458; call rule not given here;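 note: cells exposed for 96 hours; 0% = vehicle DMSO and 100% = killing by high DMSO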); settings: MDA-MB-436 breast carcinoma growth inhibition, drug combinations, stronger effect = higher value
# [4] = UWB1.289_BRCA1 ovarian cancer growth, cell-based, BGB or cisplatin combinations (AID 1671459); settings: UWB1.289 BRCA1 ovarian carcinoma, drug combinations, stronger effect = higher value
# [5] = human astrocyte viability loss, single and combined drugs, cytotoxicity control for chromothriptic childhood tumor combination screen, cell-based, BGB or cisplatin IC20 combos (AID 1671460); settings: Human astrocytes, drug combinations, stronger effect = higher value;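 note: cells exposed to compounds for 96 hours before viability readout; 0% = vehicle and 100% = killing control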
# [6] = growth inhibition of BT084 medulloblastoma cells, cell-based, ICGC_MB145, cisplatin and BGB IC40 combos (AID 1671461); settings: drug combinations, stronger effect = higher value;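 note: cells exposed to drugs for 96 hours; 0% = vehicle DMSO and 100% = high DMSO full killing control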
# [7] = growth inhibition of RCMB18 medulloblastoma cells, cell-based, cisplatin and BGB IC40 combos (AID 1671462); settings: stronger effect = higher value;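 note: cells exposed to compound for four days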
# [8] = growth inhibition of CRL1545 osteosarcoma cells, cell-based, cisplatin and BGB IC20 combos (AID 1671464); settings: stronger effect = higher value;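 note: cells exposed to compound for 96 hours before readout; 0% = vehicle DMSO and 100% = high DMSO killing control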
# [9] = test system: F380Y; assay: modulators of BK channel variants, profiling panel, selectivity assay, cell-based, U2OS BacMam, thallium flux, beta subunits (AID 1259406;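 active = thallium flux through the channel raised or lowered by more than 3 SD from vehicle-only wells, actives on both sides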;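 note: initial slope of Thallos dye fluorescence rise after thallium is added; log ratio against the mean of 0.3% DMSO vehicle wells on the same plate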); settings: at 30 µM
# [10] = test system: F380Y/beta2Delta; assay: as above; settings: at 30 µM
# [11] = molecular target: Calcium-activated potassium channel subunit alpha-1 (Homo sapiens) + Leucine-rich repeat-containing protein 26 (Homo sapiens) (UniProt Q12791+Q2I0M4); assay: as above; settings: F380Y/Slo1WT/gamma1, at 30 µM
# [12] = test system: R275C; assay: as above; settings: at 30 µM
# [13] = test system: R275C/beta1; assay: as above; settings: at 30 µM
# [14] = test system: R275C/beta2Delta; assay: as above; settings: at 30 µM
# [15] = measured here: inhibition with BGB combination, at 0.05 µM
# [16] = measured here: inhibition with cisplatin combination, at 0.05 µM
# [17] = measured here: combination with cisplatin, at 0.5 µM
# [18] = measured here: combination with cisplatin, at 5 µM
# [19] = measured here: BGB combination, at 0.5 µM
# [20] = measured here: BGB combination, at 5 µM
# [21] = measured here: cisplatin combination, at 0.5 µM
# [22] = measured here: cisplatin combination, at 5 µM
# [23] = BGB combination, concentration series, at 5 µM
# [24] = cisplatin combination, concentration series, at 5 µM
# [25] = measured here: combo with BGB IC20, at 0.5 µM
# [26] = measured here: combo with cisplatin IC20, at 0.5 µM
# [27] = cisplatin combination, at 0.5 µM
# [28] = measured here: BGB IC40 combination 0.05 uM, at 0.05 µM
# [29] = measured here: BGB IC40 combination, at 0.05 µM
# [30] = measured here: with BGB IC20 combination, at 0.5 µM
# [31] = measured here: with cisplatin IC20 combination, at 0.5 µM
# Sequence of Calcium-activated potassium channel subunit alpha-1 (Homo sapiens) + Leucine-rich repeat-containing protein 26 (Homo sapiens) (Q2I0M4 whole entry, looked up, one chain of several): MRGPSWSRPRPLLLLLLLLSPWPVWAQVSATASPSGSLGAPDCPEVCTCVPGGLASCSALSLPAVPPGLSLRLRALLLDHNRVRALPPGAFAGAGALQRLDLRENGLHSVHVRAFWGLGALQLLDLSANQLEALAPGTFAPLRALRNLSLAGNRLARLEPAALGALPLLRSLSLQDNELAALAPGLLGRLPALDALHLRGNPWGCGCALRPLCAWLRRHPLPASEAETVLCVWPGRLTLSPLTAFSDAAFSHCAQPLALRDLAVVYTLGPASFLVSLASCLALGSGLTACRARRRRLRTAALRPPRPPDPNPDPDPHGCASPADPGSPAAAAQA
smiles,measurement,setting,value
Nc1nc(=S)c2[nH]cnc2[nH]1,inhibition,[1]; at 0.5 µM,63.1% (inactive)
same,inhibition,[1]; [15],-17.4%
same,inhibition,[1]; [16],-1.37%
same,inhibition,[2]; at 0.5 µM,-15.5% (inactive)
same,inhibition,[2]; [17],-18.2%
same,inhibition,[2]; [18],-6.5%
same,inhibition,[3]; at 0.5 µM,15.1% (inactive)
same,inhibition,[3]; [19],4.09%
same,inhibition,[3]; [20],52.8%
same,inhibition,[3]; [21],11.9%
same,inhibition,[3]; [22],66.7%
same,inhibition,[4]; [23],113%
same,inhibition,[4]; at 0.5 µM,63.6% (inactive)
same,inhibition,[4]; [24],110%
same,inhibition,[5]; at 0.5 µM,4.77% (inactive)
same,inhibition,[5]; [25],-3.14%
same,inhibition,[5]; [26],8.25%
same,inhibition,[6]; at 0.5 µM,-17.7% (inactive)
same,inhibition,[6]; [27],-11.9%
same,inhibition,"[6]; cisplatin combination, at 5 µM",0.406%
same,inhibition,[6]; [28],0.063%
same,inhibition,"[6]; single agent, at 5 µM",26.6%
same,inhibition,[7]; at 0.5 µM,-16.7% (inactive)
same,inhibition,"[7]; cisplatin combo, at 5 µM",-5.08%
same,inhibition,[7]; [29],-23.1%
same,inhibition,[7]; [17],12.6%
same,inhibition,"[7]; single agent, at 5 µM",-10.3%
same,inhibition,[8]; at 0.5 µM,-1.16% (inactive)
same,inhibition,[8]; [30],-1.16%
same,inhibition,[8]; [31],-1.16%
same,inhibition,"[8]; single agent, at 0.05 µM",-14.2%
same,inhibition,"[8]; single agent, at 5 µM",77.7%
O=c1c(O)c(-c2ccc(O)c(O)c2)oc2cc(O)cc(O)c12,inhibition,[1]; at 0.5 µM,-3.55% (inactive)
same,inhibition,[1]; [15],-4.11%
same,inhibition,[1]; [16],-12.6%
same,inhibition,[2]; at 0.5 µM,0.78% (inactive)
same,inhibition,[2]; [17],12%
same,inhibition,[2]; [18],15.1%
same,inhibition,[3]; at 0.5 µM,0.09% (inactive)
same,inhibition,[3]; [19],-0.722%
same,inhibition,[3]; [20],15.2%
same,inhibition,[3]; [21],-5.24%
same,inhibition,[3]; [22],12.3%
same,inhibition,[4]; [23],2.88%
same,inhibition,[4]; at 0.5 µM,-10.1% (inactive)
same,inhibition,[4]; [24],11.4%
same,inhibition,[5]; at 0.5 µM,-9.12% (inactive)
same,inhibition,[5]; [25],-6.54%
same,inhibition,[5]; [26],-19%
same,inhibition,[6]; at 0.5 µM,11.1% (inactive)
same,inhibition,[6]; [27],-4.44%
same,inhibition,"[6]; cisplatin combination, at 5 µM",-18.7%
same,inhibition,[6]; [28],37.6%
same,inhibition,"[6]; single agent, at 5 µM",-1.38%
same,inhibition,[7]; at 0.5 µM,8.96% (inactive)
same,inhibition,"[7]; cisplatin combo, at 5 µM",-16.5%
same,inhibition,[7]; [29],7.33%
same,inhibition,[7]; [17],6.44%
same,inhibition,"[7]; single agent, at 5 µM",2.31%
same,inhibition,[8]; at 0.5 µM,-39.9% (inactive)
same,inhibition,[8]; [30],-11.9%
same,inhibition,[8]; [31],-53.9%
same,inhibition,"[8]; single agent, at 0.05 µM",57.4%
same,inhibition,"[8]; single agent, at 5 µM",8.34%
CCn1cc(C(=O)O)c(=O)c2cc(F)c(N3CCNC(C)C3)c(F)c21 (stereo not given),inhibition,[1]; at 0.5 µM,-5.87% (inactive) and 3.27% (inactive)
same,inhibition,[1]; [15],-15.8% and -6.81%
same,inhibition,[1]; [16],-31.3% and -16.8%
same,inhibition,[2]; at 0.5 µM,-11.7% (inactive) and -17.4% (inactive)
same,inhibition,[2]; [17],-16.5% and -22.2%
same,inhibition,[2]; [18],-74.9% and -58.2%
same,inhibition,[3]; at 0.5 µM,-41.7% (inactive) and -18.1% (inactive)
same,inhibition,[3]; [19],-27.8% and -13.8%
same,inhibition,[3]; [20],-28.2% and -9.38%
same,inhibition,[3]; [21],-66.9% and -25.1%
same,inhibition,[3]; [22],-19.8% and -29.7%
same,inhibition,[4]; [23],-32.2% and -2.47%
same,inhibition,[4]; at 0.5 µM,-9.31% (inactive) and 2.01% (inactive)
same,inhibition,[4]; [24],-6.73% and 11.3%
same,inhibition,[5]; at 0.5 µM,-10.6% (inactive) and 4.2% (inactive)
same,inhibition,[5]; [25],-11.6% and -0.829%
same,inhibition,[5]; [26],-24.3% and -1.68%
same,inhibition,[6]; at 0.5 µM,-29.5% (inactive) and -34.2% (inactive)
same,inhibition,[6]; [27],-4.32% and -19.8%
same,inhibition,"[6]; cisplatin combination, at 5 µM",-10.2% and -20.4%
same,inhibition,[6]; [28],-19.8% and -12.4%
same,inhibition,"[6]; single agent, at 5 µM",-14.7% and -12.9%
same,inhibition,[7]; at 0.5 µM,-20.2% (inactive) and -5.16% (inactive)
same,inhibition,"[7]; cisplatin combo, at 5 µM",-24.3% and 18.4%
same,inhibition,[7]; [29],-16.8% and -25.7%
same,inhibition,[7]; [17],-27.2% and 7.44%
same,inhibition,"[7]; single agent, at 5 µM",-21.5% and -4.86%
same,inhibition,[8]; at 0.5 µM,-53.2% (inactive) and 15% (inactive)
same,inhibition,[8]; [30],-48% and 1.95%
same,inhibition,[8]; [31],-59.3% and 19.8%
same,inhibition,"[8]; single agent, at 0.05 µM",-84.2% and 11.3%
same,inhibition,"[8]; single agent, at 5 µM",-56% and 4.55%
CN1CCC(=C2c3ccccc3CCc3sccc32)CC1,log fold change Tl+ flux,[9],-0.0249 (inactive)
same,log fold change Tl+ flux,[10],-0.0147 (inactive)
same,log fold change Tl+ flux,[11],0.0222 (inactive)
same,log fold change Tl+ flux,[12],-0.0315 (inactive)
same,log fold change Tl+ flux,[13],0.0886 (inactive)
same,log fold change Tl+ flux,[14],0.0371 (inactive)
COc1ccc(CC2c3cc(OC)c(OC)cc3CC[N+]2(C)CCC(=O)OCCCCCOC(=O)CC[N+]2(C)CCc3cc(OC)c(OC)cc3C2Cc2ccc(OC)c(OC)c2)cc1OC (stereo not given),log fold change Tl+ flux,[9],-0.0106 (inactive)
same,log fold change Tl+ flux,[10],-0.00992 (inactive)
same,log fold change Tl+ flux,[11],-0.0136 (inactive)
same,log fold change Tl+ flux,[12],-0.0147 (inactive)
same,log fold change Tl+ flux,[13],0.0284 (inactive)
same,log fold change Tl+ flux,[14],-0.0198 (inactive)
O=c1oc2c(O)c(O)cc3c(=O)oc4c(O)c(O)cc1c4c23,inhibition,[1]; at 0.5 µM,-3.64% (inactive)
same,inhibition,[1]; [15],-22.8%
same,inhibition,[1]; [16],-16.6%
same,inhibition,[2]; at 0.5 µM,-23% (inactive)
same,inhibition,[2]; [17],-27.7%
same,inhibition,[2]; [18],-17%
same,inhibition,[3]; at 0.5 µM,-9.5% (inactive)
same,inhibition,[3]; [19],-12.3%
same,inhibition,[3]; [20],-25.4%
same,inhibition,[3]; [21],-5.2%
same,inhibition,[3]; [22],-11.4%
same,inhibition,[4]; [23],12.5%
same,inhibition,[4]; at 0.5 µM,-1.72% (inactive)
same,inhibition,[4]; [24],19.2%
same,inhibition,[5]; at 0.5 µM,10.8% (inactive)
same,inhibition,[5]; [25],0.281%
same,inhibition,[5]; [26],16.2%
same,inhibition,[6]; at 0.5 µM,-21.3% (inactive)
same,inhibition,[6]; [27],-17.9%
same,inhibition,"[6]; cisplatin combination, at 5 µM",-19.7%
same,inhibition,[6]; [28],1.07%
same,inhibition,"[6]; single agent, at 5 µM",-27.1%
same,inhibition,[7]; at 0.5 µM,-15.5% (inactive)
same,inhibition,"[7]; cisplatin combo, at 5 µM",10.7%
same,inhibition,[7]; [29],-24.9%
same,inhibition,[7]; [17],18.1%
same,inhibition,"[7]; single agent, at 5 µM",-30.9%
same,inhibition,[8]; at 0.5 µM,-12.1% (inactive)
same,inhibition,[8]; [30],3.22%
same,inhibition,[8]; [31],-19.8%
same,inhibition,"[8]; single agent, at 0.05 µM",-16%
same,inhibition,"[8]; single agent, at 5 µM",12.2%
